Screening results from PubChem.
HT1080 IDH1KD tx: toxicity to HT-1080 IDH1 knockdown cells (counter line). HT-1080 IDH1 knockdown viability, ATP luminescence, 48 h. Potency, µM (doses to about 46.1 µM), usual class: cytotoxic. 360,000 compounds, 2% hits
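CellTiter-Glo luminescence after 48 h compound exposure at 37 degrees C of IDH1-knockdown HT-1080 cells in 5% FBS RPMI. %Activity scaled between DMSO wells and cell-free media wells, with curves fitted and assigned curve classes.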
KB-3-1 tox: kills parental KB-3-1 adenocarcinoma cells; Potency, µM (titrated, usually from 46.1 µM), usual class: cytotoxic; 400,000 compounds, 1.4% hits; KB-3-1 viability, CellTiter-Glo ATP luminescence, 72 h; AID 1347075; further: nearly all actives have a fitted effect of over 60% in size
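Cytotoxicity in the drug-sensitive parental line KB-3-1 was scored as loss of CellTiter-Glo luminescence following 72 h incubation with compound. Values come from curve fitting of normalized concentration-response data.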
HT1080-NT tox: kills 2HG-producing HT-1080-NT fibrosarcoma cells; HT-1080-NT fibrosarcoma viability, CellTiter-Glo ATP luminescence, 48 h; Potency, µM (series often up to 46.1 µM), usual class: cytotoxic; AID 686970; 360,000 compounds, 1.6% hits;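 further: NT is the 2HG producing partner of a matched IDH1 knockdown line; nearly all actives have a fitted effect of over 55% in size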
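Luminescent CellTiter-Glo readout after 48 hours of compound exposure at 37 degrees C defined viability of HT-1080-NT cells. Activity was normalized to DMSO wells and cell-free media wells; concentration-response curves were fitted and assigned curve classes.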
DT40 TDP1 no CPT: qHTS for Inhibitors of human tyrosyl-DNA phosphodiesterase 1 (TDP1): qHTS in cells in absence of CPT; DT40 Tdp1-/- hTDP1 cells, no CPT, ATP luminescence, 48 h; 420,000 compounds, 15% hits; Potency, µM (highest dose often 46.2 µM), usual class: inhibitors; further: nearly all actives have a fitted effect of over 55% in size
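Growth kinetics read by CellTiter-Glo luminescence after ≥48 hr at 37 °C. Cells: DT40 Tdp1-/- stably carrying human TDP1, 400 per well, compound exposure in the absence of CPT (DMSO vehicle).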
KB-V1 cytotox: kills drug-selected multidrug resistant KB-V1 cells; KB-V1 MDR cells viability, CellTiter-Glo, 72 h; Potency, µM (titrated, usually from 46.1 µM), actives largely listed as cytotoxic; 400,000 compounds, 3.4% hits; AID 1347076; further: nearly all actives have a fitted effect of over 60% in size
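In this primary screen, KB-V1 cells overexpressing P-gp are incubated with library compounds (lowest to highest concentration) for 72 h at 37 degrees C before a luminescent ATP viability read.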
DT40 TDP1 CPT: growth inhibition of DT40 Tdp1-/-;hTDP1 cells with camptothecin (screen for TDP1 inhibitors); Potency, µM (titrated, usually from 46.2 µM), usual class: inhibitors; AID 686979; 420,000 compounds, 12% hits; chicken DT40 Tdp1-/-;hTDP1 cells + 20 nM CPT, ATP luminescence, 48 h; further: nearly all actives have a fitted effect of over 55% in size
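Chicken DT40 Tdp1-/- cells complemented with human TDP1, 400 cells/well, exposed to compounds plus 20 nM camptothecin for at least 48 h at 37 C; viability read as ATP content by CellTiter-Glo luminescence.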
Numbers stand for hits; n = inactive; u = inconclusive; x = no result given; ! = not active in a repeat. The list is not random: actives were taken first. Their share in the collection is about 19%. The call rests on the fitted dose curve; in most records, active means well fitted curve in the direction sought with a large enough effect; inconclusive means small, poorly fitted or top-dose-only effect, or another doubt; inactive means no such curve, though single readings can be large; an effect the other way counts as inactive or inconclusive.

SMILES | HT1080 IDH1KD tx | KB-3-1 tox | HT1080-NT tox | DT40 TDP1 no CPT | KB-V1 cytotox | DT40 TDP1 CPT
CC(C)CN(CC(C)C)C(=O)COc1ccccc1C(N)=O | n | n | n | 12µM | n | u
[O-][n+]1c2ccccc2c2n1CCN=C2c1ccc(Cl)cc1 | n | n | n | n | n | n
COc1ccc(C2=NN(C(=O)CSc3nccn3C)C(c3ccco3)C2)cc1 (stereo not given) | n | n | n | u | n | 18µM
CCOCCCNC(=O)c1cc(-c2ccc(Br)s2)nc2ccccc12 | n | u | n | u | n | n
CCCCNC(=O)c1nn(-c2ccc(C)cc2)c(=O)n(C)c1=O | x | n | x | n | n | n
CC(C)n1c(SCC(N)=O)nc2c1c(=O)n(C)c(=O)n2C | n | n | n | n | n | n
CS(=O)(=O)c1ccc([C@@H](O)[C@@H](COC(=O)CN)NC(=O)C(Cl)Cl)cc1 | x | x | x | 3.8µM | x | 6.7µM
Cc1cc(C)nc(SCC(=O)c2c(N)n(C)c(=O)n(C)c2=O)n1 | n | n | n | n | n | n
CCOc1cc(C(=O)NCc2ccncc2)cc(OCC)c1OCC | n | n | n | n | 7.3µM | n
COc1ccc(CCNC(=O)C2CCN(c3ncnc4c3nc3n4CCCCC3)CC2)c(OC)c1 | x | x | x | n | x | n
CC(/C=N/NC(=O)CN1CCN(Cc2ccc(Cl)cc2)CC1)=C\c1ccco1 | n | n | n | u | n | u
COc1cc(/C=C2\C(=O)N(c3ccc(NC(C)=O)cc3)N=C2c2ccccc2)ccc1O | n | n | n | n | n | n
CNc1nc(NCc2ccc(C)cc2C)c2sccc2n1 | u | n | u | 6.51µM | u | 18.4µM
CCN(CC)CCCNC(=O)c1sc2nc3n(c(=O)c2c1C)CCCCC3 | x | n | x | u | n | n
O=C(O)c1ccc(-c2nc(-c3ccccc3)c(-c3cccs3)[nH]2)cc1 | n | n | n | n | n | n
COc1cc(C(=O)NCCC(C)C)ccc1OCc1ccc(Cl)cc1Cl | n | u | n | u | 15µM | u
CCOc1cc(NC(=O)c2cccs2)c(OCC)cc1NC(=O)c1ccccn1 | n | n | u | u | n | u
CC(C)(CO)NCc1c(OCc2ccc(Cl)cc2)ccc2ccccc12 | u | 23µM | u | u | n | u
Cc1ccc(S(=O)(=O)N(CC(O)CN2CCOCC2)c2cccc([N+](=O)[O-])c2)cc1 (stereo not given) | n | n | n | n | n | n
CCN(Cc1ccc(C#CCCO)cc1)CC1CCCN(CCc2cccc(F)c2)C1 (stereo not given) | n | n | n | 21µM | n | u
CCc1nc2ccc(C(=O)NCCc3ccc(OC)cc3)cc2nc1CC | n | n | n | u | n | u
Nc1nc(N)c2ncc(C(=O)CCc3ccccc3)nc2n1 | n | n | n | u | n | 13µM
COc1ccc(Nc2cnn(-c3nc4ccccc4s3)c(=O)c2Cl)cc1 | u | u | u | 4.1µM | 21µM | 2.1µM
C(#Cc1ccccc1)C[N+]1(CC#Cc2ccccc2)CCCCC1 | u | 18µM | u | 1.5µM | n | 1.8µM
Cc1cc(C)cc(Cn2cc(CN3CC(N4CCN(Cc5ccccc5F)CC4)CS3(=O)=O)nn2)c1 (stereo not given) | n | u | n | u | n | u
SMILES | HT1080 IDH1KD tx | KB-3-1 tox | HT1080-NT tox | DT40 TDP1 no CPT | KB-V1 cytotox | DT40 TDP1 CPT
Cc1ccc(S(=O)(=O)n2nccc2-c2c(-c3ccc(Cl)cc3)noc2C)cc1 | u | n | n | 16µM | u | u
COc1ccc(C2=NN(c3nc(-c4ccc(CNC(C)=O)cc4)cs3)C(c3ccco3)C2)cc1 (stereo not given) | n | n | n | 18µM | n | 21µM
Cc1ccc(S(=O)(=O)c2cn(C)c3cc(N4CCCC(C)C4)c(F)cc3c2=O)c(C)c1 (stereo not given) | x | n | x | 23.1µM | n | 23.1µM
Cc1ccc(SCCC(=O)NCc2ccncc2)cc1 | n | n | n | n | u | n
Cc1ccc(C)c(N(C(=O)c2snc(C(N)=O)c2N)C(C(=O)NCC2CCCO2)c2cccs2)c1 (stereo not given) | n | n | n | 8.2µM | n | 7.3µM
Cc1sc2ncn(CC(=O)OC(C)C(=O)NC(C)(C)C)c(=O)c2c1C (stereo not given) | n | n | n | n | n | n
C[C@H](O)[C@@H]1C(=O)N2CCc3ccc(-c4ccccc4)cc3[C@@H]2C[C@@H]1N(C)C(=O)c1ccc(C#N)cc1 | n | n | n | u | n | u
CC1(C(=O)Nc2ccc(Cl)c(Cl)c2)CCN1C(=O)CCC1CCCC1 (stereo not given) | n | n | n | 23µM | n | 23µM
O=C(Nc1ccc(F)c(F)c1)c1cc(S(=O)(=O)NC2CCCC2)ccc1F | x | x | x | 23.1µM | x | u
CCn1c(SCc2ccccc2F)nc(=O)c2c(C(=O)OC)cc(C3CC3)nc21 | x | n | x | u | n | 16µM
Cn1c(=O)c2nc(-c3ccccc3)oc2c2ccccc21 | n | n | n | 16.4µM | u | n
CC(C)(C)NCC(O)COc1ccccc1C(C)(C)C (stereo not given) | u | n | n | u | n | u
CC(=O)Nc1ccc(NC(=O)CC2Sc3ccccc3NC2=O)cc1 (stereo not given) | x | n | x | u | u | u
CC(=O)c1ccc(NC(=O)C2CCC(CNS(=O)(=O)c3cccc4nsnc34)CC2)cc1 (stereo not given) | x | n | x | n | n | n
Cc1ccc(-c2csc3n[nH]c(=S)n23)cc1 | n | u | n | n | 12µM! | n
O=C(Nc1cccnc1)c1ccc(NC(=O)c2ccco2)cc1 | n | u | n | n | n | n
O=C1NC[C@@H](CCCCN2C[C@H](Cc3ccc(O)cc3)N(CCc3ccccc3)C(=O)C2=O)N(CCC2CCCCC2)C1=O | n | n | n | n | n | n
CCc1cc(C(=O)OC)c(NC(=O)CC2Nc3cc(C)c(C)cc3NC2=O)s1 (stereo not given) | n | n | n | n | n | n
Oc1ccc(C[C@@H](CN2CCC[C@@H]2CN2C(=S)NC[C@@H]2Cc2ccccc2)N2C[C@H](Cc3ccccc3)N(CCc3ccccc3)C2=S)cc1 | n | n | n | 18.4µM | n | 16.4µM
Cc1ccc(NC(=O)CC2Nc3cc(C)c(C)cc3NC2=O)c(C)c1 (stereo not given) | x | n | x | u | u | u
Cc1ccc(NC(=O)C2=CC(c3ccc(C)cc3)=NS(=O)(=O)N2C)cc1 | n | n | n | u | n | u
O=C(NCc1ccc(F)cc1)C1CCN(S(=O)(=O)N2CCCC2)CC1 | n | n | n | 16.4µM | n | u
Cc1cc(-c2cccnc2)c(C#N)c(SCc2cccc(F)c2)n1 | u | n | n | n | 11.6µM | n
